Rows were chosen to be rich in hits. Some 9.4% of all compounds tested hit in one or more screens of this group.
ALDH1A1 block: ALDH1A1 (human) enzyme inhibition | P00352 | Purified ALDH1A1, NADH fluorescence, propionaldehyde substrate | Potency, µM (series often up to 75.3 µM), without a hit: at the top dose activity, negative = inhibition, most hits filed as inhibitors | 220,000 tested, 7.3% active | AID 1030; active means well fitted inhibition curve with a large enough effect, not every such curve was filed as active; inconclusive means small, poorly fitted or top-dose-only effect, or another doubt; inactive means no such curve, though single readings can be large or run the other way;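 further: potency means the concentration at half of the fitted maximal effect; plate controls were no enzyme wells and a reference inhibitor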
Target sequence (P00352 whole entry, looked up): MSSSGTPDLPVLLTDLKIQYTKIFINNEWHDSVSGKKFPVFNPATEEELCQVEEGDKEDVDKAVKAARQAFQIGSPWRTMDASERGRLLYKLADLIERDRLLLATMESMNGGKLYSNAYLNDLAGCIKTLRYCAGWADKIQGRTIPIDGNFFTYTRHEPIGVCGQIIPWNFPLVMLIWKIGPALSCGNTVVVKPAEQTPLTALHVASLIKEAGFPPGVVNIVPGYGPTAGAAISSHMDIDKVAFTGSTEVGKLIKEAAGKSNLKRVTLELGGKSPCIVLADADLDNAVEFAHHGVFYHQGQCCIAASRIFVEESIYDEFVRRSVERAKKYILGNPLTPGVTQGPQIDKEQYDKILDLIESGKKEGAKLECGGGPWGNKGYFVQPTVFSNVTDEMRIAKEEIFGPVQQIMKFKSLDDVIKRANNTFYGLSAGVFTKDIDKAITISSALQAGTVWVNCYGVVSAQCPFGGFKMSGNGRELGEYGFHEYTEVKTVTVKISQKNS
HTT cytoprotect: Huntington cell model cytoprotection by ATP luminescence; PC12 HTT-Q103 induced, cytoprotection, ATP luminescence, 40 h; Potency, µM (doses to about 56.4 µM), for inactives: cytoprotection (ATP increase), actives largely listed as activators; 230,000 tested, 0.14% active; further: potency means the concentration at half of the fitted maximal effect; % of control where 0% means no effect; nearly all actives have a fitted effect of over 45% in size
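Readout: ATPlite luminescence (ATP level). Model: stable PC12, inducible Htt exon1 Q103-GFP. Inducer: tebufenozide, 100 nM final. Compounds: dose series. No G418 in medium.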
IMPase inh: membrane-permeable compound that blocks inositol monophosphatase; CHO-M1 cells, IP1 accumulation, HTRF TR-FRET ratio; inhibition (IP1 accumulation), % at 46.1 µM; AID 901; 120,000 tested, under 10 active; P97697; active means well fitted curve in the direction sought with a large enough effect in the signal ratio, not every such curve was filed as active; inconclusive means small, poorly fitted or top-dose-only effect, or a change in a side signal; inactive means no such curve, though single readings can be large or run the other way; the % refers to the signal ratio;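 further: cells stimulated with carbachol in lithium chloride buffer; plate controls were DMSO basal wells for no effect and reference inhibitor wells for full effect; higher means more IMPase inhibition seen as more IP1 and lower FRET ratio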
Target sequence (P97697 whole entry, looked up): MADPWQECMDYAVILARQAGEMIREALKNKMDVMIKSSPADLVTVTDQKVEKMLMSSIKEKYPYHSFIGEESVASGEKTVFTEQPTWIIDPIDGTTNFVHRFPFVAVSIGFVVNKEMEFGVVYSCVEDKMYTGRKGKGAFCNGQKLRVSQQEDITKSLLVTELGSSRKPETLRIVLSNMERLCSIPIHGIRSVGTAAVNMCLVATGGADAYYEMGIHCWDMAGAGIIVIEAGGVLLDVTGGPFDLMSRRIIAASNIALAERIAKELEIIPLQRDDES
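Carbachol-driven Gq signalling in CHO-M1 cells (2000/well) generates IP1. Compounds that block IMPase raise IP1 and so reduce the FRET signal from Eu-anti-IP1 and d2-IP1 after a 10 min room-temperature lysis.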
HTT aggregate: mutant huntingtin aggregation inhibition; PC12 HttQ103-GFP aggregates, Acumen cytometry, 40 h; Potency, µM (highest dose often 46.1 µM), for the others: at the top dose activity change, negative = inhibition, usual class: inhibitors; 220,000 tested, 1.1% active; AID 1688; further: potency means the concentration at half of the fitted maximal effect; on the % scale 0 is the no-effect control and ±100 the full control effect; nearly all actives have a fitted effect of over 60% in size
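Compounds (qHTS titration) were added to PC12 cells expressing an ecdysone-driven HTT exon 1 Q103–GFP fusion after induction with 100 nM tebufenozide. Aggregate formation was measured as GFP objects in cell lysates.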
IMPase Li cell: membrane-permeable IMPase blocker, potentiated with lithium. CHO-M1 cells, IP1 TR-FRET (IP-One), carbachol + lithium. Potency, µM (top dose mostly 59.4 µM), for inactives: at the top dose activity, negative = IMPase inhibition, hits mostly inhibitors. 210,000 tested, 0.35% active. AID 1457;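 further: IP1 builds up when IMPase is blocked and the TR-FRET signal falls; potency means the concentration at half of the fitted maximal effect; plate controls were basal vehicle for no effect and high inhibitor control for full effect; nearly all actives have a fitted effect of over 50% in size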
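Readout is a homogeneous TR-FRET IP1 immunoassay (Ex 320, Em 665 and 620), where raised cytosolic IP1 lowers signal. Cells were CHO-M1 treated 30 min at 37C with test compounds plus a little lithium; AC50 values came from Hill-equation fitting.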
HPGD block: blocks human HPGD enzyme activity; AID 894; Potency, µM, inactives show top-dose activity change, negative = inhibition, hits mostly inhibitors; purified HPGD, NADH fluorescence kinetic, PGE2 substrate; 150,000 tested, 4.3% active; active means well fitted inhibition curve with a large enough effect, not every such curve was filed as active; inconclusive means small, poorly fitted or top-dose-only effect, or another doubt; inactive means no such curve, though single readings can be large or run the other way; further: potency means the concentration at half of the fitted maximal effect; on the % scale 0 is the no-effect control and ±100 the full control effect
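NADH formation kinetics: reaction with 30 uM PGE2 and 1 mM NAD+ (final), 20 nM enzyme, Tris-HCl pH 8 with Tween 20, after 15 min compound preincubation at room temperature. Fluorescence change, last versus first of five reads.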
* hit, by the source's call; u = inconclusive; x = no result given; [ ] = dose if it differs, or a comment. Unless noted, the call rests on the fitted dose curve; in most records, active means well fitted curve in the direction sought with a large enough effect; inconclusive means small, poorly fitted or top-dose-only effect, or another doubt; inactive means no such curve, though single readings can be large; an effect the other way counts as inactive or inconclusive.

SMILES	ALDH1A1 block	HTT cytoprotect	IMPase inh	HTT aggregate	IMPase Li cell	HPGD block
CCOC(=O)N1CCN(CC(O)c2ccc3c(c2)CCN3)CC1 (stereo not drawn)	18µM*	12%[0.074 µM]	9	10%	x	x
CC1=CC(=O)CC(C)(C)[C@@]1(O)/C=C\C(C)=C\C(=O)O	x	9%	x	x	x	x
CCCCc1nc2c(c3c1C[C@H](C)OC3)CN(C(=O)c1cc(I)ccc1F)CC2	-9%[13.5 µM]	-13%[10 µM]	x	x	14%	0%
CCCCSc1nc(SCC(=O)NCc2ccco2)c2c3c(sc2n1)COC(C)(CC)C3 (stereo not drawn)	22µM*	-17%	-14	6%	9%[38.3 µM]	-25%
CCN(CC)S(=O)(=O)c1ccc(N2CCCC2)c(NS(=O)(=O)c2ccc(OC)cc2)c1	2.5µM*	15%[10 µM]	x	2%	8%	-6%
Cc1ccccc1-n1c(C)cc(/C=C(\C#N)C(=O)NCC2CCCO2)c1C (stereo not drawn)	14µM*	-45%[10 µM]	x	17%	11%	-12%
CCCCOC(=O)C1=C(C)NC2(O)c3ccccc3C(=O)C12O (stereo not drawn)	8.9µM*	19%	4	-9%	15%[38.3 µM]	-9%
O=C(NNS(=O)(=O)c1cccc(Cl)c1)c1cc(-c2ccc(F)cc2)nc2ccccc12	-12%	-1%[10 µM]	x	13%	1%	x
CN(C)c1oc(-c2ccccc2[N+](=O)[O-])nc1C#N	10µM*	17%[10 µM]	x	14%[9.22 µM]	x	x
COc1c(Cl)cc(C(=O)NN)cc1Cl	2.2µM*	-164%	x	-28%	3%	x
COc1ccc(S(=O)(=O)NCCCCNS(=O)(=O)c2ccc(OC)cc2)cc1	1.3µM*	-13%[0.074 µM]	6	-2%	18%[38.3 µM]	-10%
Cc1ccc(N(CC(N)=O)C2SC(=O)N(Cc3cccc(C(=O)O)c3)C2=O)cc1 (stereo not drawn)	20µM*	22%	8	-6%	-5%[38.3 µM]	-9%
CC(C)CCn1nnnc1CN1CCN(C(c2ccccc2)c2ccccc2)CC1	14µM*	-53%	x	u	9%	x
Cc1cc(N2C(=O)C(O)=C(C(=O)c3ccco3)C2c2ccc(O)cc2)no1 (stereo not drawn)	-1%	13%	-18	8%	u	-11%
Cc1nn(C)cc1C(C)NCc1c(C(=O)N2CCCCCCC2)nc2ccc(Cl)cn12 (stereo not drawn)	3.2µM*	-11%[10 µM]	x	8%[9.22 µM]	7%	x
O=C(c1csc(Nc2cccc3ccccc23)n1)N1CCCC1	x	20%[10 µM]	x	-33%[9.22 µM]	x	x
O=C(O)Cn1c(=O)oc2cc(S(=O)(=O)NC3CCCCC3)ccc21	x	-10%	x	x	x	x
c1ccc2c(c1)CC1(CCCC1)n1nnnc1-2	13µM*	-9%[0.074 µM]	9	2%	x	x
CCc1nc(SCc2cc(Cl)ccc2OC)n[nH]1	-3%	-35%[0.074 µM]	9	-8%	17%[38.3 µM]	13µM*
CCOC(=O)CCSc1cc(C)c2ccccc2n1	-1%	-13%	x	15%	-6%	x
COc1ccc(C(=O)/C=C/Nc2ccc([N+](=O)[O-])cc2)cc1	40µM*	x	x	18%	-14%	-20%
CCOCc1nnc(NC(=O)c2cc(C(=O)OC)cc([N+](=O)[O-])c2)s1	-12%	9%	x	14%	-12%	x
Cc1[nH]c2ccccc2c1C(=O)CCl	0.25µM*	12%[10 µM]	x	-9%[9.22 µM]	3%	x
CCOC(=O)c1ccc(N2C(=O)CC(N3CCC(C(N)=O)(N4CCCCC4)CC3)C2=O)cc1 (stereo not drawn)	8.9µM*	-14%[10 µM]	1	-1%	-7%	-13%
CC1(C)CC(CCN(Cc2ccccc2)C(=O)c2ccco2)(c2ccccc2)CCO1 (stereo not drawn)	25µM*	-6%[10 µM]	8	u	8%	-12%
SMILES	ALDH1A1 block	HTT cytoprotect	IMPase inh	HTT aggregate	IMPase Li cell	HPGD block
CC[n+]1c(/C=C/N(C)c2ccccc2)oc2ccc(Cl)cc21	1%	-7%[10 µM]	-1	5%	-4%	u
CCc1cccc(NC(=O)C2CCC(CNS(=O)(=O)c3ccc(Br)s3)CC2)c1 (stereo not drawn)	x	x	2	x	x	x
CN(C)c1ccc(-c2cc(NCc3ccccc3)ncn2)cc1	u	-85%	x	x	-11%	u
Cc1ccccc1NC(=O)c1ccc(-c2ccc(Cl)cc2Cl)o1	u	-20%	-3	-1%	5%[38.3 µM]	u
CC(=O)c1ccc(NS(=O)(=O)c2ccc(C(C)(C)C)cc2)cc1	13µM*	20%	x	-28%	12%	x
COC(=O)NC(CC(C)=O)c1ccc(F)cc1 (stereo not drawn)	12%[13.5 µM]	-14%[10 µM]	x	x	x	x
O=[N+]([O-])c1ccc(O)c(/C=N/n2cnc3ccccc32)c1	u	27%[10 µM]	9	u	12%	14µM*
CC1=N[C@@](C)(COC(=O)[C@]2(C)N[C@](C)(CO)CO2)COC1=O	23%[13.5 µM]	-10%[10 µM]	x	x	-4%	0%
Cc1ccc2cc3c(N)c4c(C)ccc(C)c4nc3nc2c1	-3%	-43%	x	-3%	31%	x
C=CCn1c(=NC(=O)c2sc3ccccc3c2Cl)sc2cc(S(N)(=O)=O)ccc21	u	-9%[10 µM]	x	-20%	10µM*	-21%
CCOc1cc(C2NC(=O)c3c(sc4c3CCN(C)C4)N2)ccc1OC(=O)c1ccccc1Cl (stereo not drawn)	x	x	-4	x	x	x
O=C(CSc1ccc(-c2ccccc2)nn1)N1CCOCC1	28µM*	-15%	5	10%	8%[38.3 µM]	-22%
NC(=O)c1cc(C(=O)c2ccccc2Cl)c[nH]1	8.9µM*	-25%[10 µM]	x	-25%	11%	x
CCOc1cccc(CNc2ccc(O)cc2)c1OCc1ccc(Cl)cc1	2.2µM*	-15%	18	23%	30%[38.3 µM]	-19%
Cc1nnc(SCc2nnc(-c3cccs3)o2)n1C	-2%	4%	x	10%	-12%	x
O=C(COc1ncnc2ccc(Br)cc12)Nc1ccc(N2CCOCC2)cc1	-7%	-26%	0	-16%	-3%[38.3 µM]	-4%
CS(=O)(=O)N1N=C(c2ccco2)CC1c1ccc(Cl)cc1 (stereo not drawn)	8.9µM*	21%[10 µM]	-7	15%	0%	-7%
Cc1cc(S(=O)(=O)Nc2ccc3oc4c(c3c2)CCCC4)ccc1Cl	x	x	3	x	x	x
O=C(c1cc2c(s1)CCCCC2)N1CCN(c2ncccn2)CC1	14µM*	-15%	7	-18%	18%[38.3 µM]	-12%
CSc1ccccc1C(=O)Nc1ccccc1C(=O)NC(C)C	u	-6%[10 µM]	x	22%	1%	x
COc1ccc(CSc2n[nH]c(C)n2)cc1[N+](=O)[O-]	10µM*	4%[10 µM]	x	8%	4%	-27%
CCOC(=O)c1cc2sccc2n1CC(=O)N1CCCc2ccccc21	-4%	-23%	6	1%	18%[38.3 µM]	-22%
